About 83,000 compounds went through this panel and 20% of them were active in at least one assay; those are over-represented in the sample as a whole.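 The endpoint reported here, percent growth, reads 100 for growth as untreated, 0 for no net growth and -100 for all cells dead.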 A number with no mark means an inactive call. Active and inactive are the calls of the source. Rule for the calls: active = growth percent below 10; inactive = the rest.

The subject of this assay is MDA-MB-468 breast. Description: NCI-60 one-dose screen, 48 h (100 = growth as untreated, 0 = no growth, -100 = all killed). Conditions: 10 µM unless noted.
Turning to `CC(C)C[C@H](C(=O)N[C@H](C(N)=O)C(C)C)N1CC=CCN(OCc2ccccc2)S1(=O)=O`, the growth was 105% [2.5 µM].

For the molecule `CN(CCCCCl)P(=O)(OCc1ccc([N+](=O)[O-])o1)C(F)(F)C[C@H](NC(=O)CNC(=O)c1ccc(N=[N+]=[N-])cc1)C(=O)NCCc1ccc(O)cc1` (stereo not given in full), the growth was 12.5%.

For `N#CC1CCc2c(c(-c3ccc4nc(N)sc4c3)nc3ccc4[nH]ncc4c23)C1` (stereo not given), the growth is 21.4%.

Regarding `CCCCCCCCCCCCCCCCCC1=NC(C)(CO)CO1` (stereo not given), the growth was 82%.

For `CCN1CCC2(CC1)NC(=O)c1c(c3ccc(Cl)c(Cl)c3n1C)C2C#N` (stereo not given), the growth is -16.3% (active).

For the molecule `O=C(/C=C/c1ccccc1Br)c1cccc(OCCCCOc2cccc(C(=O)/C=C/c3ccccc3Br)c2)c1`, the growth was 95.4%.

On to `C[C@H](NC(=O)[C@@H]1CSSC[C@@H](NC(=O)c2nc3ccccc3cc2O)C(=O)NCC(=O)N1C)c1ccccc1`, for which the growth is 41.4%.

`CC(Br)C(Br)c1cc2c(cc1Br)OCO2` (stereo not given): the growth was 96.8%.

Consider `COc1cc(Nc2nc(NCCN)nc3cc[nH]c(=O)c23)cc(OC)c1`, for which the growth was 3.37% (active).

In the case of `Cc1cc(N)ccc1-c1ccc(N)cc1C`, the growth is 97.5%.

`COc1ccc2c(c1OC)C(=O)O[C@H]2[C@H]1c2c(cc3c(c2OC)OCO3)CCN1C`: the growth is 90.3%.

Turning to `O=C1NCC(=O)N(Cc2ccco2)[C@H]1Cc1ccccc1`, the growth is 114%.

With `Cc1c(O)cc(-c2cnc(N/N=C\c3ccc(Cl)cc3)s2)c(O)c1C`, the growth is 76%.

As for `Cc1ccc(C)c(CN(C)C)c1O`, the growth is 97.7%.

In the case of `C=C(C)[C@@H]1CC[C@]2(CN)CC[C@]3(C)[C@H](CC[C@@H]4[C@@]5(C)CCC(=O)NC(C)(C)[C@@H]5CC[C@]43C)[C@@H]12`, the growth is 35.5%.

On to `CSc1nc(N)nc2c1ncn2C`, for which the growth was 108%.

Take `CCCC(O)Cn1ncc(C(=O)OCC)c1NC(=O)NCc1cccc(C(F)(F)F)c1` (stereo not given): the growth was 79.3%.

For the molecule `CCCOS(=O)(=O)c1ccccc1`, the growth is 108%.

For `C=CC(=O)Nc1cc(Nc2nccc(-c3cn(C)c4ccccc34)n2)c(OC)cc1N(C)CCN(C)C`, the growth was -74.1% (active).

For the molecule `O=C([C@H]1C[C@H]1c1ccc(S(F)(F)(F)(F)F)cc1)N1CCN(c2cc(Cl)ccc2C(F)(F)F)CC1`, the growth is 58.9%.

On to `C(=N\Nc1ncc(-c2cc3cc4c(cc3o2)OCO4)s1)/c1c[nH]c2ccccc12`, for which the growth was 0.523% (active).

For `COC(=O)/C=C1\S/C(=N\NS(=O)(=O)c2ccc(C)cc2)N(c2ccccc2)C1=O`, the growth is 102%.

For the molecule `COc1cc2nc(Sc3sc(N)nc3C)n(-c3ccc(Oc4ccccc4)cc3)c(=O)c2cc1OC`, the growth is 80.2%.

On to `C#Cc1nc(C2=C(C)C(=O)/C(=N/OC(C)=O)C2)cs1`, for which the growth is 69.9%.

Turning to `Nc1ccc(SSc2ccc(N)cc2)cc1`, the growth was 101%.

As for `CCCCCCC(=O)C(C)C`, the growth was 98.8%.

Consider `CC(CN(C)C)Oc1ccccc1NC1=C(Cl)C(=O)C(Nc2ccccc2OC(C)CN(C)C)=C(Cl)C1=O` (stereo not given), for which the growth was -64.2% (active).

In the case of `O=C(Nc1ccccc1)Nc1ccc(Nc2ncnc3sc4c(c23)CCCC4)cc1`, the growth is 96.9%.

As for `COc1ccc(/C=C/C(=O)c2cc3c(N)c(C(=O)Nc4cccc5ccccc45)sc3nc2C)cc1`, the growth was 58.5%.

Turning to `CCOc1ccc2nc(NC(=O)c3ccc(C(F)(F)F)cc3)sc2c1`, the growth was 111%.

For `CNC(=O)c1cc(Oc2ccc3c(c2)sc2nc(-c4ccc(OC)cc4)cn23)ccn1`, the growth was 16.8%.

`Cc1nnc(/N=C2\NC(=O)/C(=C/c3ccc(N(C)C)cc3)S2)s1`: the growth is 87.2%.

Consider `Cc1nc2sc(C(=O)Nc3cccc(Cl)c3)c(N)c2cc1C(O)c1ccccc1` (stereo not given), for which the growth is 15.3%.

In the case of `CC(C)N(CCOc1cccc(-c2nc3sccn3c2-c2ccnc(S(C)(=O)=O)n2)c1)C(C)C`, the growth was -2.25% (active).

As for `C#C[C@]1(O)CCC2C3CCc4cc(OC5CCCC5)ccc4C3CC[C@@]21C` (stereo not given in full), the growth was 69.1%.

On to `COC(=O)C(Cc1ccccc1)NC(=O)NC(=O)NC(=O)CI` (stereo not given), for which the growth is 82.8%.

Regarding `O=C(CSc1nc2ccc([N+](=O)[O-])cc2[nH]1)Nc1cccc([N+](=O)[O-])c1`, the growth is -1.47% (active).

As for `CCCCc1nc(Cl)c(C2CC(c3ccc(Cl)cc3)=NN2c2cc(Cl)cc(Cl)c2)[nH]1` (stereo not given), the growth was 88.3%.

As for `COc1ccc(NC(=O)CSc2nc(-c3ccc(OC)c(OC)c3)cc(-c3cc(OC)c(OC)c(OC)c3)n2)cc1`, the growth is 110%.

On to `C[C@@H](N)c1ccc(C(=O)Nc2ccnc3[nH]ccc23)cc1`, for which the growth was 49.2%.

The values above are taken from PubChem BioAssay (NCI).
